Data as given in PubChem BioAssay.
Values joined by “and” are separate entries in the source; they are usually repeats but may differ in a detail not shown here. Equal values may be shown once. Some compounds were tested as several samples or in several runs, with calls that do not always agree. Active and inactive are the calls of the source. Unless noted, the rule behind the calls is not given here.

What was measured:
[1] = P. berghei load reduction in hepatocytes – cell-based, HepG2, luciferase luminescence, HepG2 viability, primary screen (AID 624349; in the data active = parasite load remaining mostly below about 12%, no sharp cut-off; inactive = mostly above about 10%;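 note: 100% = mean of DMSO negative control wells on the same plate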); conditions: P. berghei liver stage in HepG2, luciferase luminescence, concentration not given here; parasite load remaining: stronger effect = lower value; viability: measured here: HepG2 viability without parasites
[2] = signal quenchers or enhancers, Cy5 substrate/SSB – biochemical, NIH Clinical Collection, E. coli SSB, artefact control for HCV NS3 helicase inhibitor project (AID 743268); conditions: Cy5-oligo bound E. coli SSB, fluorescence interference
[3] = test system: Hepatitis C virus NS3 helicase; experiment: blockers of NS3h binding to DNA – biochemical, fluorescence polarization, NIH Clinical Collection, primary screen (AID 743270); conditions: NS3 helicase binding to Cy5-dT15 DNA, stronger effect = higher value, concentration not given here
[4] = molecular target: Single-stranded DNA-binding protein (Escherichia coli (strain K12)) (UniProt P0AGE0); experiment: SSB-ssDNA binding inhibitors – biochemical, fluorescence polarization, NIH Clinical Collection, counter-screen for HCV NS3 helicase inhibitor project (AID 743271; in the data active = inhibition above about 28%); conditions: E. coli SSB-DNA binding, stronger effect = higher value, concentration not given here
[5] = compounds distorting NS3 helicase fluorescence signal – biochemical, NIH Clinical Collection, artefact control for HCV NS3 helicase inhibitor project (AID 743272); conditions: fluorescence interference counterscreen, HCV NS3 helicase assay; stronger effect = lower value;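 note: HCV NS3 helicase with a Cy5 labelled single stranded DNA probe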
[6] = test system: Neuropilin-2 / VEGF-C interaction (human); experiment: small molecules blocking Neuropilin-2/VEGF-C interaction – biochemical, microplate binding format, z-score (AID 743281); conditions: microplate NRP2/VEGF-C binding assay; stronger effect = lower value
[7] = Wnt pathway potentiators raising nuclear beta-catenin – imaging, WNT3A-conditioned medium, mouse C2C12, NPC library, primary screen (AID 1117326; in the data active = nuclear beta-catenin stimulation mostly above about 4.2%, no sharp cut-off; inactive = mostly below about 10%); conditions: stronger effect = higher value
[8] = stimulators of insulin release from INS-1E, primary screen, cell-based, 5 mM glucose, NPC library (AID 1117329;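 active = compound raises insulin release from rat beta cells at 5 mM glucose, no numeric limit stated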); conditions: rat INS-1E insulin secretion, at 10 µM, stronger effect = higher value
[9] = growth inhibition of GSK3B-pretreated HCT116 cells – cell-based, CellTiter-Glo, 0.2 to 20 µM (AID 1117336;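 active = compounds lowering colon cancer cell viability after pretreatment blocking the GSK3B kinase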); conditions: HCT116 viability after GSK3B inhibitor, at 20 µM, stronger effect = higher value
[10] = inhibition of endothelial tube formation, primary screen, imaging, VEGF stimulated, CD31 staining, tube area, NPC library (AID 1117340;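 active = compound that reduces growth-factor-driven endothelial tube area in a mixed cell culture, no cutoff stated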); conditions: VEGF-stimulated ADSC/ECFC co-culture, at 10 µM, stronger effect = higher value
[11] = GLP1 release stimulators, primary, NCI-H716, NPC library (AID 1117341;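 active = compound raises GLP1 secretion from the human gut endocrine cells, with no numeric limit stated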); conditions: NCI-H716 cells, at 10 µM, stronger effect = higher value
[12] = HCT116 colon cancer cell growth inhibition, primary screen, CellTiter-Glo luminescence, NPC library (AID 1117342;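 active = compounds that lower survival of HCT116 colon cancer cells in the luminescence readout, no numeric limit stated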); conditions: at 20 µM (top of the series)
[13] = reduced SW480 viability measured with CellTiter-Glo, NPC library, primary (AID 1117343;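 active = compounds that lower viability of the colon cancer cells in the luminescence readout, with no numeric limit stated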); conditions: CellTiter-Glo luminescence; at 20 µM (top of the series)
[14] = NPC library primary testing for decreased DLD-1 cell viability via CellTiter-Glo (AID 1117346;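 active = compounds that lower survival of DLD-1 colon cancer cells in the luminescence readout, no cutoff given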); conditions: DLD-1 viability, CellTiter-Glo luminescence; at 20 µM (top of the series)

Row | Compound | parasite load remaining [1] | viability [1] | fluorescence ratio [2] | inhibition [3] | inhibition [4] | fluorescence ratio [5] | z-score [6] | nuclear beta-catenin stimulation ([7]; at 10 µM) | nuclear beta-catenin stimulation ([7]; stimulation, at 2 µM) [%] | insulin secretion stimulation [8] | viability decrease [9] | tube area decrease [10] | GLP1 secretion stimulation [11] | inhibition of viability [12] | viability decrease (inhibition) [13] | viability decrease (inhibition) [14] | outcome [6]
1 | CC(=O)Nc1ccc(CC(=O)O)cc1 | 119% (inactive) | 78.7% | 1.02 (inactive) | 0.4% (inactive) | -2.41% (inactive) | 0.93 (inactive) | -0.00496 (inactive) | -0.2% (inactive) | 0.4 | -2.2% (inactive) | -4.5% (inactive) | 12.1% (inactive) | 0.9% (inactive) | -11% (inactive) | 16.5% (inactive) | -2.4% (inactive) | 
2 | O=c1[nH]cnc2c1ncn2[C@H]1CC[C@@H](CO)O1 | 41.8% (inactive) and 84.4% (inactive) and 65.2% (inactive) | 46.9% and 69.4% and 110% | 1.06 (inactive) | 1.19% (inactive) | 0.67% (inactive) | 1.01 (inactive) |  | -2.1% (inactive) | -0.4 | 3.9% (inactive) | -9% (inactive) | -4.4% (inactive) | 3.6% (inactive) | -3.4% (inactive) | -7.8% (inactive) | -6.1% (inactive) | inactive
3 | Cn1nnc2c(C(N)=O)ncn2c1=O | 106% (inactive) and 19.4% (inactive) | 79.6% and 80.5% | 1.03 (inactive) | -5.94% (inactive) | -0.87% (inactive) | 0.9 (inactive) | -0.72 (inactive) | -1.7% (inactive) | 0 | 6.3% (inactive) | -10.2% (inactive) | 26.7% (inactive) | -2.4% (inactive) | 1.9% (inactive) | -3.8% (inactive) | -1.4% (inactive) | 
4 | COC(=O)C1=C(C)NC(C)=C(C(=O)O[C@@H]2CCCN(Cc3ccccc3)C2)[C@@H]1c1cccc([N+](=O)[O-])c1 | 10.8% (inactive) | 55.9% | 0.96 (inactive) | 3.56% (inactive) | 5.29% (inactive) | 0.94 (inactive) | 1.67 (inactive) | 8.2% (inactive) | 5.8 | 1.9% (inactive) | 110% (active) | 52.9% (active) | -0.5% (inactive) | 109% (active) | 131% (active) | 101% (active) | 
5 | COC1=C(OC)C(=O)C(CCCCCCCCCCO)=C(C)C1=O | 97.9% (inactive) and 55.5% (inactive) | 71.1% and 140% | 0.94 (inactive) | -2.77% (inactive) | 2.98% (inactive) | 0.94 (inactive) | -0.18 (inactive) | -0.4% (inactive) | -1.8 | 2.2% (inactive) | 118% (active) | 66.9% (active) | 2.2% (inactive) | 94.2% (active) | 120% (active) | 82.7% (active) | 
6 | Nc1nc2c(ncn2CCC(CO)CO)c(=O)[nH]1 | 89.5% (inactive) and 22.2% (inactive) | 82.6% and 70.5% | 1.05 (inactive) | 2.77% (inactive) | -1.64% (inactive) | 1.01 (inactive) |  | 0.5% (inactive) | 1.8 | -2.4% (inactive) | 0.03% (inactive) | 11.3% (inactive) | 1.1% (inactive) | 6.65% (inactive) | 47.6% (inactive) | -0.57% (inactive) | inactive
7 | Clc1ccc2c(c1)CCc1cccnc1C2=C1CCNCC1 | 48.1% (inactive) and 27.5% (inactive) and 15.2% (inactive) | 92% and 56.9% and 74% | 1 (inactive) | -2.84% (inactive) | -3.54% (inactive) | 1 (inactive) | 1.87 (inactive) | 0.3% (inactive) | -0.9 | 37.7% (active) | 50.4% (active) | 9.9% (inactive) | 21.1% (active) | 55.5% (active) | 97.8% (active) | 30% (inactive) | 
8 | COc1ccc(C(=O)NCc2ccc(OCCN(C)C)cc2)cc1OC | 97.5% (inactive) and 24.6% (inactive) | 80.4% and 69% | 1.04 (inactive) | 1.19% (inactive) | 2.98% (inactive) | 1.05 (inactive) | -0.08 (inactive) | -0.3% (inactive) | 1 | 0.75% (inactive) | -2.9% (inactive) | 4.2% (inactive) | -0.4% (inactive) | 7% (inactive) | -4.6% (inactive) | -7.9% (inactive) | 
9 | CN(C)CC/C=C1/c2ccccc2COc2ccc(CC(=O)O)cc21 | 66.3% (inactive) and 36.6% (inactive) | 81.2% and 101% | 0.96 (inactive) | -6.33% (inactive) | -3.54% (inactive) | 0.94 (inactive) | -0.65 (inactive) | -0.9% (inactive) | 0.1 | 1.85% (inactive) | -0.6% (inactive) | 5.6% (inactive) | -0.7% (inactive) | 3.7% (inactive) | -7.7% (inactive) | 7.1% (inactive) | 
10 | CN(C/C=C/C#CC(C)(C)C)Cc1cccc2ccccc12 | 40.7% (inactive) and 65.8% (inactive) and 43.2% (inactive) | 99.2% and 68.9% and 104% | 1.06 (inactive) | 1.19% (inactive) | 4.52% (inactive) | 1 (inactive) | 0.0743 (inactive) | 5.3% (inactive) | 2.6 | 3.2% (inactive) | 84.2% (active) | 5.2% (inactive) | -3.9% (inactive) | 82.6% (active) | 121% (active) | 70.1% (active) | 
11 | CC[N+](C)(CC)CCOC(=O)C(O)(c1ccccc1)C1CCCCC1 (configuration not stated) | 65.2% (inactive) | 67.2% | 0.93 (inactive) | -3.71% (inactive) | -1.18% (inactive) | 0.89 (inactive) | -0.249 (inactive) | -1% (inactive) | 3.2 | -1.5% (inactive) | -16.6% (inactive) | -4.7% (inactive) | -3.3% (inactive) | 0.4% (inactive) | 0.8% (inactive) | -8.3% (inactive) | 
12 | O=C1CCc2ccc(OCCCCN3CCN(c4cccc(Cl)c4Cl)CC3)cc2N1 | 37.5% (inactive) and 20.9% (inactive) and 45.9% (inactive) | 98.8% and 60.3% and 100% | 1 (inactive) | 1.98% (inactive) | 4.52% (inactive) | 1.02 (inactive) | 1.76 (inactive) | 2.8% (inactive) | 0.4 | 3.7% (inactive) | 95% (active) | 3.8% (inactive) | 10.2% (inactive) | 99.4% (active) | 112% (active) | 89.5% (active) | 
13 | CCOc1cc(N)c(Cl)cc1C(=O)NCC1CN(Cc2ccc(F)cc2)CCO1 (configuration not stated) | 29.6% (inactive) | 70.5% | 0.99 (inactive) | 1.19% (inactive) | 4.52% (inactive) | 0.95 (inactive) | 0.948 (inactive) | 2.5% (inactive) | 1.9 | -0.4% (inactive) | 71.6% (active) | 5.1% (inactive) | 4.9% (inactive) | 46.1% (inactive) | 44.8% (inactive) | 24% (inactive) | 
14 | O=C(O)/C=C/c1ccc(Cn2ccnc2)cc1 | 92.2% (inactive) and 85.3% (inactive) and 50.2% (inactive) | 79.5% and 65.9% and 102% | 1.05 (inactive) | -2.77% (inactive) | -3.95% (inactive) | 0.97 (inactive) | -0.108 (inactive) | -2.1% (inactive) | 1.2 | 1.9% (inactive) | -15.3% (inactive) | 3% (inactive) | 5.1% (inactive) | 6.1% (inactive) | 9.3% (inactive) | 9% (inactive) | 
15 | CN1CCC(=C2c3ccccc3CCc3sccc32)CC1 | 28.2% (inactive) and 50.3% (inactive) and 34.4% (inactive) | 70.7% and 95.5% and 65.5% | 0.99 (inactive) | -1.98% (inactive) | -0.87% (inactive) | 0.94 (inactive) | 1.11 (inactive) | -0.8% (inactive) | -1.1 | 6.65% (inactive) | 47.1% (inactive) | 28.1% (inactive) | 5.3% (inactive) | 20.1% (inactive) | 103% (active) | 26.9% (inactive) | 
16 | CCOC(=O)C1=C(C)NC(C)=C(C(=O)OCC)C1c1ccccc1/C=C/C(=O)OC(C)(C)C | -0.13% (active) and 24.4% (inactive) | 74.1% and 104% | 0.9 (inactive) | 3.28% (inactive) | 3.54% (inactive) | 0.9 (inactive) | -0.248 (inactive) | 3% (inactive) | 1.2 | 0.3% (inactive) | 117% (active) | 101% (active) | -0.4% (inactive) | 124% (active) | 158% (active) | 101% (active) | 
17 | Cc1c(O)cccc1C(=O)N[C@@H](CSc1ccccc1)[C@H](O)CN1C[C@H]2CCCC[C@H]2C[C@H]1C(=O)NC(C)(C)C | 23.1% (inactive) and 3.4% (inactive) | 69.9% and 65.5% | 0.95 (inactive) | -4.36% (inactive) | 2.98% (inactive) | 0.94 (inactive) | 0.175 (inactive) | 2.3% (inactive) | -1.9 | 2.3% (inactive) | 117% (active) | 67.1% (active) | 7.9% (inactive) | 124% (active) | 158% (active) | 100% (active) | 
